The source of these data is PubChem BioAssay (EPA / NIEHS).

Inconclusive results are not listed. Activity calls are given as the source filed them. How the source made its calls, unless noted: active means hit-call score of the fitted dose curve at least 0.9, where 1 is the maximum; inactive means score below 0.9.

A short description of experiment [1]: CCTE_Harrill_HTTr_Viability_MCF7: CCTE's 6-hour Cell Viability Assessment for the High-Throughput Transcriptomics (HTTr) Platform, in MCF-7 cells cultured in DMEM + 10% fetal bovine serum, Harrill Lab (AID 2284010). A digest of the protocol: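 Propidium iodide exclusion, imaged by high-content analysis, gauged viability after a six-hour exposure across eight concentrations. Cells were MCF-7 grown in DMEM with 10% fetal bovine serum; fits run in both directions against DMSO.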

Experiment [2] in a line: CCTE_Harrill_HTTr_Apoptosis_MCF7: CCTE's 6-hour Apoptosis Assessment for the High-Throughput Transcriptomics (HTTr) Platform, in MCF-7 cells cultured in DMEM + 10% fetal bovine serum, Harrill Lab (AID 2284011). The method in brief:
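MCF-7 (DMEM + 10% FBS), 384-well; 8-pt dilution series, 6 h chemical exposure; caspase-3/7 activation via CellEvent Caspase 3/7 Green, HCI; bidirectional fit vs DMSO.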

The nature of experiment [3]: CCTE_Harrill_HTTr_CellCount_MCF7: CCTE's Cell Proliferation Assessment for the High-Throughput Transcriptomics (HTTr) Platform, Harrill Lab (AID 2284012; active means hit-call score of the fitted dose curve at least 0.9, where 1 is the maximum;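 further: cells exposed to compound for six hours; intended direction is loss of nuclei count meaning fewer cells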). The method in brief: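 Cell count from high-content imaging of Hoechst-labeled nuclei serves as viability/growth readout. Chemicals were applied to MCF-7 cells in eight concentrations for six hours, with fitting in both directions relative to DMSO.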

Experiment [4] can be described thus: CCTE_Deisenroth_AIME_96WELL_CTox_Active: Cytotoxicity Assessment (CTOX) in CCTE's 96-well Estrogen Receptor Transactivation Assay with AIME metabolic competence (metabolism positive), Deisenroth Lab (AID 2284028; active means hit-call score of the fitted dose curve at least 0.9, where 1 is the maximum). The method in brief:
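Cytotoxicity in VM7Luc4E2 breast cells after 24 h exposure to medium from a 2 h metabolic pre-incubation with induced rat hepatic S9 in alginate microspheres; fluorescent live-cell protease readout, 10-point series 0.002–200 uM, n=4.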

Experiment [5] can be described thus: CCTE_Deisenroth_AIME_96WELL_CTox_Inactive: Cytotoxicity Assessment (CTOX) in CCTE's 96-well Estrogen Receptor Transactivation Assay without AIME metabolic competence (metabolism negative), Deisenroth Lab (AID 2284029; active means hit-call score of the fitted dose curve at least 0.9, where 1 is the maximum). A digest of the protocol: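 Metabolism-negative mode: alginate-water lids without rat S9, 2 h pre-incubation of 10-point series (0.002 - 200 uM). Conditioned medium on VM7Luc4E2 cells 24 h; loss of fluorescent live-cell protease signal marks cytotoxicity.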

In experiment [6] the target is Estrogen receptor (Homo sapiens) (UniProt P03372). Briefly: CCTE_Deisenroth_AIME_96WELL_LUC_Active: CCTE's 96-well Estrogen Receptor Transactivation Assay with AIME metabolic competence (ERTA luciferase; metabolism positive), Deisenroth Lab (AID 2284023; active means hit-call score of the fitted dose curve at least 0.9, where 1 is the maximum). The method in brief:
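Metabolism-positive mode: induced rat hepatic S9 in alginate microspheres conditions test solutions (0.002 - 200 uM, 10 points) for 2 hours. VM7Luc4E2 ER luciferase reporter cells then exposed 24 h; positive-direction fit against 17beta-estradiol, n=4 typical.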

Experiment [7] shares this target. As to the kind of experiment: CCTE_Deisenroth_AIME_96WELL_LUC_Inactive: CCTE's 96-well Estrogen Receptor Transactivation Assay without AIME metabolic competence (ERTA luciferase; metabolism negative), Deisenroth Lab (AID 2284025; active means hit-call score of the fitted dose curve at least 0.9, where 1 is the maximum). A digest of the protocol: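 Metabolism-negative arm: chemicals (0.002–200 uM, 10 points) incubated 2 h with alginate-water microspheres, then medium moved onto VM7Luc4E2 cells for 24 h luciferase read-out. Positive direction vs 17beta-estradiol; n≥4 experiments.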

Chain of Estrogen receptor (Homo sapiens) (P03372 whole entry, looked up): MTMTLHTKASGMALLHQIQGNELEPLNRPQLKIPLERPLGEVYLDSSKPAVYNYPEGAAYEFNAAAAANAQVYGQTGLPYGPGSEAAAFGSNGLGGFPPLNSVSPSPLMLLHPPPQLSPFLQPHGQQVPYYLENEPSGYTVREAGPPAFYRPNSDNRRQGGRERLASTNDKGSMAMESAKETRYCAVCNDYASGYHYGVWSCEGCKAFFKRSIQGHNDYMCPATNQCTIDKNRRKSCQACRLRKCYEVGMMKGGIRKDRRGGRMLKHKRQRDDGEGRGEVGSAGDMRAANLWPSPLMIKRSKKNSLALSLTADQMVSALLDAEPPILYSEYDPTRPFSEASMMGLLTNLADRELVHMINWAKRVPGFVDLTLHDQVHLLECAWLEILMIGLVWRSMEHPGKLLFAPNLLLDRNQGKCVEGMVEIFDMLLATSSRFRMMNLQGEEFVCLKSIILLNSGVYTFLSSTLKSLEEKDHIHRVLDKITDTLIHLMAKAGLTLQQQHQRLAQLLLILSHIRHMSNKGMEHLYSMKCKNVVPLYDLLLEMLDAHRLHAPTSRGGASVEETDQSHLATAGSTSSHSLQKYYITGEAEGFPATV

Take `O=C1OCc2ccccc21`: the result in experiment [1] and in experiment [2] was inactive.

As for `CCCCCCOC(C)=O`, the result in experiment [1] and in experiment [2] was inactive.

Turning to `c1coc(CNc2ncnc3nc[nH]c23)c1`, the result in experiment [1] and in experiment [2] was inactive.

In the case of `[O-]/[N+](=N\O)c1ccccc1`, the outcome in experiment [1], in experiment [2] and in experiment [3] was inactive.

Consider `NC(=O)c1cnccn1`, for which the result in experiment [1] and in experiment [2] was inactive.

Take `C[C@H](CCC(=O)O)[C@H]1CC[C@H]2[C@@H]3CC[C@@H]4C[C@H](O)CC[C@]4(C)[C@H]3CC[C@]12C`: the result in experiment [1], in experiment [2] and in experiment [3] was inactive.

`CC(C)Cc1ccccc1`: the result in experiment [1], in experiment [2] and in experiment [3] was inactive.

Broadly, the AC50 is the midpoint of the concentration-response curve, whichever way the signal moves. As for `C#C[C@]1(O)CC[C@H]2[C@@H]3CCc4cc(O)ccc4[C@H]3CC[C@@]21C`, the outcome in experiment [1] and in experiment [2] was inactive. Further, the figures for the AC50 in experiment [4] and in experiment [5] were 135 µM (active) and 116 µM (active), respectively.

In the case of `NC(=O)c1c(Cl)cccc1Cl`, the outcome in experiment [1] and in experiment [2] was inactive.

On to `CC(=O)CC(=O)N(C)C`, for which the outcome in experiment [1] and in experiment [2] was inactive.

Take `CC(C)Cc1ccc(C(C)C(=O)O)cc1` (stereo not drawn): the result in experiment [1] and in experiment [2] was inactive.

Regarding `O=C(OCc1ccccc1)c1ccccc1O`, the outcome in experiment [1] and in experiment [2] was inactive.

For the molecule `Cc1cccc(C)c1`, the result in experiment [1], in experiment [2] and in experiment [3] was inactive.

On to `Cc1cccc(O)c1`, for which the result in experiment [1], in experiment [2] and in experiment [3] was inactive.

Turning to `C=CC(C)CCCC(C)(C)O` (stereo not drawn), the outcome in experiment [1] and in experiment [2] was inactive.

Turning to `CCOc1ccc(NC(C)=O)cc1`, the result in experiment [1], in experiment [2] and in experiment [3] was inactive.

For `NC(N)=S`, the outcome in experiment [1], in experiment [2] and in experiment [3] was inactive.

Take `CC(O)CN` (stereo not drawn): the outcome in experiment [1] and in experiment [2] was inactive.

Take `O=c1cc(-c2ccc(O)cc2)oc2cc(O)cc(O)c12`: the result in experiment [1] and in experiment [2] was inactive.

Turning to `O=C(O)c1ccccc1O`, the outcome in experiment [1] and in experiment [2] was inactive.

Turning to `c1ccc(Cc2ccccc2)cc1`, the outcome in experiment [1], in experiment [2], in experiment [3] and in experiment [7] was inactive. The AC50 in experiment [6] is 74.4 µM (active).

In the case of `CCCCCCCCCCCCCC(=O)OCC`, the result in experiment [1], in experiment [2] and in experiment [3] was inactive.

In the case of `FC(F)(F)c1ccc(Cl)c(Cl)c1`, the outcome in experiment [1], in experiment [2] and in experiment [3] was inactive.

On to `O=C(O)C1=NN(c2ccc(S(=O)(=O)O)cc2)C(=O)C1`, for which the result in experiment [1], in experiment [2] and in experiment [3] was inactive.

On to `Cc1cc(O)c2c(c1)C(=O)c1cc(O)cc(O)c1C2=O`, for which the outcome in experiment [1] and in experiment [2] was inactive.

Consider `c1ccc2scnc2c1`, for which the result in experiment [1], in experiment [2] and in experiment [3] was inactive.

Consider `O=C(O)c1cc(C(=O)O)c(C(=O)O)cc1C(=O)O`, for which the result in experiment [1], in experiment [2] and in experiment [3] was inactive.

With `CN(C)CCCNCCCN(C)C`, the result in experiment [1] and in experiment [2] was inactive.

For the molecule `CC(C)(O)CCc1ccccc1`, the result in experiment [1] and in experiment [2] was inactive.

In the case of `CN1CCc2cccc3c2[C@H]1Cc1ccc(O)c(O)c1-3`, the outcome in experiment [1] and in experiment [2] was inactive.

Regarding `C[C@]12CC[C@@H]3c4ccc(O)cc4CC[C@H]3[C@@H]1CC[C@@H]2O`, the outcome in experiment [1], in experiment [2], in experiment [4] and in experiment [5] was inactive.

Regarding `Brc1cc(Br)cc(Br)c1`, the outcome in experiment [1] and in experiment [2] was inactive.
